Assays:
Assay in all cases: DAPPL (digital affinity profiling via proximity ligation, sequencing); 10 mM Tris-HCl pH 7.5, 50 mM NaCl, 1 mM DTT, 4% glycerol, room temperature, 30 min; GST-TFs on glutathione beads, 16-mer random dsDNA library, 0.1% formaldehyde crosslink after washing; high values mean tight binding
Conditions in all cases: protein: recombinant; tags: N-terminal GST; dsDNA, one strand shown
FLI1 = target: T1, FLI1 (Homo sapiens, UniProt Q01543 1-452)
T1 sequence: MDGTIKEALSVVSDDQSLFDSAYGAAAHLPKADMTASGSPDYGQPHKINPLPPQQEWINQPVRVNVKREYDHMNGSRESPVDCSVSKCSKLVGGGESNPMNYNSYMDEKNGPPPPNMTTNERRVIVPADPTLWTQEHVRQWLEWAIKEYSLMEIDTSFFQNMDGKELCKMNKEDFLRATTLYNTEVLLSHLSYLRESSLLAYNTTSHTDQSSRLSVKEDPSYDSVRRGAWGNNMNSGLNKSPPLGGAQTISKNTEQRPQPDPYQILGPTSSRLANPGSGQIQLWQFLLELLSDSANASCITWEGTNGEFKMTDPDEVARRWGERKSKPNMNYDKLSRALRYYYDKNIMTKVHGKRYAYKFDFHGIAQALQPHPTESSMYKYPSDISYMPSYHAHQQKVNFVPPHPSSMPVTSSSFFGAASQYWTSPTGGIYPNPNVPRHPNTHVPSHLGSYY
Outline: (§1)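 Binding signal is defined as a hexamer's read frequency for one factor over its frequency for the tag-only sample. To obtain reads, GST-fused human transcription factors were expressed in yeast, captured on glutathione beads, barcoded with DNA and pooled with that sample. Pools met 200 nmole of a 16-mer random double-stranded DNA library in Tris/NaCl/DTT/glycerol buffer for 30 min at room temperature before washing, 0.1% formaldehyde crosslinking, proximity ligation (BsaI/T4 ligase, 1 h, 37 °C), PCR and Illumina NextSeq500 sequencing.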

ELK1 = target: T2, ELK1 (Homo sapiens, UniProt P19419 1-428)
T2 sequence: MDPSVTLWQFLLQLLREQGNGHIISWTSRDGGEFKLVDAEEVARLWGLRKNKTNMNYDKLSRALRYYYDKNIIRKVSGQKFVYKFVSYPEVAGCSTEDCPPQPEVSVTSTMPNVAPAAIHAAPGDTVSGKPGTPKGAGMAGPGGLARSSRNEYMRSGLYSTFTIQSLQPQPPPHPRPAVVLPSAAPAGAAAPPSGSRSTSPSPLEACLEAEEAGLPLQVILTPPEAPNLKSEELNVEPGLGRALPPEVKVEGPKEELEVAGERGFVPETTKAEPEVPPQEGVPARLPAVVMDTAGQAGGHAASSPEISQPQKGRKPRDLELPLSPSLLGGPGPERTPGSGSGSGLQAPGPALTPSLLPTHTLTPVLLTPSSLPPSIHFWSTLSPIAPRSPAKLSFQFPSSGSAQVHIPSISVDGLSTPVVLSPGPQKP
Outline: as §1

GABPA = target: T3, GABPA (Homo sapiens, UniProt Q06546 1-454)
T3 sequence: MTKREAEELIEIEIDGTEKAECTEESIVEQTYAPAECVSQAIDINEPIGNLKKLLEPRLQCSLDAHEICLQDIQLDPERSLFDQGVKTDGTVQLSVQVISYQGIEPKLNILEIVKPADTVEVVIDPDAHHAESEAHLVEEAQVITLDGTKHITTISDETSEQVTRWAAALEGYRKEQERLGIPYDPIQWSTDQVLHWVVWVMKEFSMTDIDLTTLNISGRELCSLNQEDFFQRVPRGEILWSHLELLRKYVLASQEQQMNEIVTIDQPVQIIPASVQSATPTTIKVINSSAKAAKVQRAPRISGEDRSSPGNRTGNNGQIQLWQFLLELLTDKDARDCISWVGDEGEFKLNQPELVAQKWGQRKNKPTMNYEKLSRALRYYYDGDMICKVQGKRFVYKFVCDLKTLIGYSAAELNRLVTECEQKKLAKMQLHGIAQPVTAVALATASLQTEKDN
Outline: as §1

ERG = target: T4, ERG (Homo sapiens, UniProt P11308 1-479)
T4 sequence: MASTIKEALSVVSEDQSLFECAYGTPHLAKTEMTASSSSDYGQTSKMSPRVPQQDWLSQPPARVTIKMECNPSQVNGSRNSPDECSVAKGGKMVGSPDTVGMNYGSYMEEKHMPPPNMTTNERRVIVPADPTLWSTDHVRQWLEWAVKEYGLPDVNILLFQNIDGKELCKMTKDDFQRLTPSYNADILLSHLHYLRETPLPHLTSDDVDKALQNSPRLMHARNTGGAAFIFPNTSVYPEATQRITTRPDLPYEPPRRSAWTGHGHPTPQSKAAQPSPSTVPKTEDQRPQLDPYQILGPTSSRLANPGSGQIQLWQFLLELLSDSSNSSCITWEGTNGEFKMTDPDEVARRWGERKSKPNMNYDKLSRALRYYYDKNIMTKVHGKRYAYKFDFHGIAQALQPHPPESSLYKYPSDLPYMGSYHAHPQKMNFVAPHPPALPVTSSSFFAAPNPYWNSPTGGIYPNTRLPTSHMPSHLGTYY
Outline: as §1

ELF1 = ELF1 (Homo sapiens, UniProt P32519 1-619)
Chain of ELF1 (P32519 whole entry): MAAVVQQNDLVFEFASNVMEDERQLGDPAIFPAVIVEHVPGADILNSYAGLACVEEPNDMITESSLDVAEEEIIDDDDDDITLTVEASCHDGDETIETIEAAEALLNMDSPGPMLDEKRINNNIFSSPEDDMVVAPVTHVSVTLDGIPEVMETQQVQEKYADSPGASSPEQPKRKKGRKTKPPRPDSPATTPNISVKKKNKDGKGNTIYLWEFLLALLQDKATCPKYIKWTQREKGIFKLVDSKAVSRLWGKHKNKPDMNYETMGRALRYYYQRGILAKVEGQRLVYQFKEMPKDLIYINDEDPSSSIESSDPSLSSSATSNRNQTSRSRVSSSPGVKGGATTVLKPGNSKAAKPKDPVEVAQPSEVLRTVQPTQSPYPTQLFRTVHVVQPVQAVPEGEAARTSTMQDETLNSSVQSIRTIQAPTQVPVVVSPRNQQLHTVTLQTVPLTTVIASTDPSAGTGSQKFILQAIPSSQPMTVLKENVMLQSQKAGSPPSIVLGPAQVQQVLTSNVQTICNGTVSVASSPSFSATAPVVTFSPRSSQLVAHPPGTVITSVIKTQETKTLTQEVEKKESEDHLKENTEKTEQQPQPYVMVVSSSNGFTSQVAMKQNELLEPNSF
Outline: as §1

EHF = target: T5, EHF (Homo sapiens, UniProt Q9NZC4 1-300)
T5 sequence: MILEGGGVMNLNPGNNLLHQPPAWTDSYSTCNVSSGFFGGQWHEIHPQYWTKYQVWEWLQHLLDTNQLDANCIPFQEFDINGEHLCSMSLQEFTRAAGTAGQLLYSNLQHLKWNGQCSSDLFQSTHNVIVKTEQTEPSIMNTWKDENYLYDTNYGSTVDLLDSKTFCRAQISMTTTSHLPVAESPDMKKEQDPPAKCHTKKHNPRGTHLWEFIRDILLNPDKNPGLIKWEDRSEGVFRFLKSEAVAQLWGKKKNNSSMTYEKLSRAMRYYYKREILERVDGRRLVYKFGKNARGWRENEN
Outline: as §1

SPI1 = SPI1 (Homo sapiens, UniProt P17947 1-270)
Outline: as §1

SPIB = SPIB (Homo sapiens, UniProt Q01892 1-262)
Chain of SPIB (Q01892 whole entry): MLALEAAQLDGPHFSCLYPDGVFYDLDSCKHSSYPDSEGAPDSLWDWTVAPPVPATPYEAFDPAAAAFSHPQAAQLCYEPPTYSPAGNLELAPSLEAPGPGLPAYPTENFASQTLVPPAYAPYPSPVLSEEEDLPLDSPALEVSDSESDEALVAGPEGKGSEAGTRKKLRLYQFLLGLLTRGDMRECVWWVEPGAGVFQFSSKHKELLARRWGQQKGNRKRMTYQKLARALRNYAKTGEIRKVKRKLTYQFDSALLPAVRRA
Outline: as §1

ELK3 = target: T6, ELK3 (Homo sapiens, UniProt P41970 1-407)
T6 sequence: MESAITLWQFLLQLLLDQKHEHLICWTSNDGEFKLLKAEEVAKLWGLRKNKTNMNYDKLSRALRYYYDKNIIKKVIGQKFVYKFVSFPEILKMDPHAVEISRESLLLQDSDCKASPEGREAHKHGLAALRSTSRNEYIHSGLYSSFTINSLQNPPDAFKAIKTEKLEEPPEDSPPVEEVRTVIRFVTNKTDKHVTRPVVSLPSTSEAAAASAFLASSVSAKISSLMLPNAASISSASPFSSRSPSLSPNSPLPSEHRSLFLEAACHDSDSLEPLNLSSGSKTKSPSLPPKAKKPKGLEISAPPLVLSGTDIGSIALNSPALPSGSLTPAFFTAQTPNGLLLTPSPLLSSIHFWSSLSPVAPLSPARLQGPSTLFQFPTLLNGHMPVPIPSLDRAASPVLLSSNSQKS
Outline: as §1

| Sequence | binding signal (FLI1) | binding signal (ELK1) | binding signal (GABPA) | binding signal (ERG) | binding signal (ELF1) | binding signal (EHF) | binding signal (SPI1) | binding signal (SPIB) | binding signal (ELK3) |
| --- | --- | --- | --- | --- | --- | --- | --- | --- | --- |
| CCCGGA | 2.74 fold enrichment (6-mer frequency, TF over GST control) | 2.61 fold enrichment (6-mer frequency, TF over GST control) | 2.61 fold enrichment (6-mer frequency, TF over GST control) | 2.99 fold enrichment (6-mer frequency, TF over GST control) | 2.87 fold enrichment (6-mer frequency, TF over GST control) | 2.95 fold enrichment (6-mer frequency, TF over GST control) | 2.47 fold enrichment (6-mer frequency, TF over GST control) | 3.06 fold enrichment (6-mer frequency, TF over GST control) | 2.85 fold enrichment (6-mer frequency, TF over GST control) |
| ATCATG | 1.21 fold enrichment (6-mer frequency, TF over GST control) | 1.15 fold enrichment (6-mer frequency, TF over GST control) | 1.22 fold enrichment (6-mer frequency, TF over GST control) | 1.1 fold enrichment (6-mer frequency, TF over GST control) | 1.17 fold enrichment (6-mer frequency, TF over GST control) | 1.19 fold enrichment (6-mer frequency, TF over GST control) | 1.06 fold enrichment (6-mer frequency, TF over GST control) | 1.14 fold enrichment (6-mer frequency, TF over GST control) | 1.15 fold enrichment (6-mer frequency, TF over GST control) |
| TTCCGT | 1.79 fold enrichment (6-mer frequency, TF over GST control) | 2.11 fold enrichment (6-mer frequency, TF over GST control) | 1.76 fold enrichment (6-mer frequency, TF over GST control) | 2.13 fold enrichment (6-mer frequency, TF over GST control) | 1.74 fold enrichment (6-mer frequency, TF over GST control) | 2 fold enrichment (6-mer frequency, TF over GST control) | 2.14 fold enrichment (6-mer frequency, TF over GST control) | 2.07 fold enrichment (6-mer frequency, TF over GST control) | 1.86 fold enrichment (6-mer frequency, TF over GST control) |
| TCCACG | 1.09 fold enrichment (6-mer frequency, TF over GST control) | 1.08 fold enrichment (6-mer frequency, TF over GST control) | 1.2 fold enrichment (6-mer frequency, TF over GST control) | 1.09 fold enrichment (6-mer frequency, TF over GST control) | 1.09 fold enrichment (6-mer frequency, TF over GST control) | 1.06 fold enrichment (6-mer frequency, TF over GST control) | 1.06 fold enrichment (6-mer frequency, TF over GST control) | 1.11 fold enrichment (6-mer frequency, TF over GST control) | 1.14 fold enrichment (6-mer frequency, TF over GST control) |
| CCCCAC | 1.19 fold enrichment (6-mer frequency, TF over GST control) | 1.24 fold enrichment (6-mer frequency, TF over GST control) | 1.19 fold enrichment (6-mer frequency, TF over GST control) | 1.2 fold enrichment (6-mer frequency, TF over GST control) | 1.24 fold enrichment (6-mer frequency, TF over GST control) | 1.34 fold enrichment (6-mer frequency, TF over GST control) | 1.22 fold enrichment (6-mer frequency, TF over GST control) | 1.25 fold enrichment (6-mer frequency, TF over GST control) | 1.34 fold enrichment (6-mer frequency, TF over GST control) |
| AACGGC | 1.08 fold enrichment (6-mer frequency, TF over GST control) | 1.13 fold enrichment (6-mer frequency, TF over GST control) | 1.25 fold enrichment (6-mer frequency, TF over GST control) | 1.18 fold enrichment (6-mer frequency, TF over GST control) | 1.16 fold enrichment (6-mer frequency, TF over GST control) | 1.25 fold enrichment (6-mer frequency, TF over GST control) | 1.2 fold enrichment (6-mer frequency, TF over GST control) | 1.24 fold enrichment (6-mer frequency, TF over GST control) | 1.06 fold enrichment (6-mer frequency, TF over GST control) |
| TTCCCT | 1.81 fold enrichment (6-mer frequency, TF over GST control) | 1.67 fold enrichment (6-mer frequency, TF over GST control) | 1.72 fold enrichment (6-mer frequency, TF over GST control) | 1.72 fold enrichment (6-mer frequency, TF over GST control) | 1.68 fold enrichment (6-mer frequency, TF over GST control) | 1.68 fold enrichment (6-mer frequency, TF over GST control) | 2.23 fold enrichment (6-mer frequency, TF over GST control) | 1.9 fold enrichment (6-mer frequency, TF over GST control) | 1.8 fold enrichment (6-mer frequency, TF over GST control) |
| GTCCCC | 1.14 fold enrichment (6-mer frequency, TF over GST control) | 1.29 fold enrichment (6-mer frequency, TF over GST control) | 1.19 fold enrichment (6-mer frequency, TF over GST control) | 1.23 fold enrichment (6-mer frequency, TF over GST control) | 1.19 fold enrichment (6-mer frequency, TF over GST control) | 1.28 fold enrichment (6-mer frequency, TF over GST control) | 1.23 fold enrichment (6-mer frequency, TF over GST control) | 1.24 fold enrichment (6-mer frequency, TF over GST control) | 1.29 fold enrichment (6-mer frequency, TF over GST control) |

Reference: paper PMC7862700, “An all-to-all approach to the identification of sequence-specific readers for epigenetic DNA modifications on cytosine”
